# Bioassay records as filed in PubChem.
# T cruzi growth-1: blocks T. cruzi growth in NIH3T3 culture; T. cruzi beta-gal in NIH3T3, GalScreen luminescence, 90 h; inhibition, % at 8.34 µM; 5.9% of 77,000 active; AID 624255;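 active = mean inhibition above about 93%, with at least 55% of replicates each passing it, limit read from the data, passing the limit was not always enough; inconclusive = only one of those two conditions holds; inactive = neither condition holds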
# C diff HTS: inhibitors of Clostridium difficile growth; Clostridium difficile clinical isolate growth, OD600, 24 h; hits give low values; AID 1259249; 0.25% of 86,000 active; growth activity, negative = inhibition, % at 16 µg/mL (by protocol);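 active = mean growth activity at or below -80% and every replicate also at or below -80%; inconclusive = mean at or below -80% but some replicate above -80%; inactive = mean growth activity above -80%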;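 note: 0% = DMSO wells and -100% = levofloxacin 16 µg/mL wells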
# Pf Dd2 growth: inhibitors of Plasmodium falciparum Dd2 growth; P. falciparum Dd2 growth, SYBR Green, 72 h; hits give low values; activity change, % at 10 µM; 2.3% of 94,000 active; in the data active = activity change below about -80%; inconclusive = no clear call, values can overlap the other calls
# T cruzi growth-2: blocks T. cruzi growth in NIH3T3 host cells | 72% of 5,600 active | inhibition, % at 8.35 µM | T. cruzi beta-gal in NIH3T3, GalScreen luminescence, 90 h | shares compounds with T cruzi growth-1;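 active = mean replicate inhibition above about 95% and at least 55% of replicates individually reaching it, limit read from the data; inconclusive = only one of the two criteria is met; inactive = neither criterion is met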
# T cruzi growth-3: blocks T. cruzi growth in NIH3T3 host cells. shares compounds with T cruzi growth-1. T. cruzi beta-gal in NIH3T3, GalScreen luminescence, 90 h. inhibition, % at 2.09 µM. 21% of 5,600 active;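 active = mean inhibition above about 95%, with at least 55% of replicates also reaching it, limit read from the data; inconclusive = meets just one of the two conditions; inactive = meets neither condition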;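 note: plate controls were neutral control median for no effect and positive control median for full effect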
# NIH3T3 tox: NIH/3T3 (mouse) viability loss. shares compounds with T cruzi growth-1. NIH/3T3 viability, CellTiter-Glo ATP luminescence, 90 h. cytotoxicity (signal decrease), % at 8.35 µM. 14% of 5,600 active. AID 651742;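 active = mean signal decrease across replicates above about 35% based on untreated-well scatter, with enough replicates individually passing, limit read from the data; inconclusive = no rule stated though some were filed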;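 note: 0% = median of neutral control wells and 100% = median of positive control wells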
# 3T3 cytotox 2: cytotoxicity in mouse NIH/3T3 fibroblasts; shares compounds with T cruzi growth-1; NIH/3T3 viability, CellTiter-Glo ATP luminescence, 90 h; inhibition, % at 24.9 µM; 56% of 5,600 active; AID 651744;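 active = mean loss of cell viability signal at or above a set limit, and enough replicates individually reaching it; inconclusive = meets only the mean limit or only the replicate share; inactive = meets neither condition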;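 note: 0% = median of neutral control wells and 100% = median of positive control wells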
# Numbers without * were called inactive; ? = inconclusive; · = no result shown. A selection: hits, their analogues and other compounds. The true share with any hit is near 6.7%.
SMILES,T cruzi growth-1,C diff HTS,Pf Dd2 growth,T cruzi growth-2,T cruzi growth-3,NIH3T3 tox,3T3 cytotox 2
C[C@H]1CCCCO[C@H](CN(C)C(=O)NC2CCCCC2)[C@@H](C)CN([C@@H](C)CO)C(=O)c2cc(NC(=O)Cc3ccccc3)ccc2O1,54,-9,-65,·,·,·,·
O=C(C[C@H]1CC[C@@H]2[C@H](COC[C@@H](O)CN2Cc2cc(F)ccc2F)O1)N[C@@H]1CCN(Cc2ccccc2)C1,79,8,-66,·,·,·,·
O=C(C[C@@H]1CC[C@H]2[C@@H](COC[C@@H](O)CN2C(=O)Nc2ccccc2)O1)NC1Cc2ccccc2C1,69,·,4,·,·,·,·
C[C@H]1CN([C@@H](C)CO)S(=O)(=O)c2ccc(C#CC3(O)CCCC3)cc2O[C@H]1CN(C)C(=O)Cc1ccncc1,·,-2,-62,·,·,·,·
COc1ccc(S(=O)(=O)N[C@@H]2CC[C@@H](CC(=O)N3CCN(c4ccccc4)CC3)O[C@H]2CO)cc1,43,-4,-18,·,·,·,·
CNC[C@H]1Oc2ncc(C#CCC3CCCC3)cc2C(=O)N([C@H](C)CO)C[C@H]1C,?,6,-45,108*,92,11,106*
C[C@H]1CN([C@@H](C)CO)S(=O)(=O)c2ccc(C#Cc3ccccn3)cc2O[C@H]1CN(C)Cc1ccc(F)cc1,116*,3,-59,103*,76,3,37*
COc1ccccc1-c1ccc([C@H]2[C@H](C#N)N(C(=O)C3CC3)[C@H]2CO)cc1,105*,10,-5,77,25,7,?
CCCN(C)C[C@@H]1Oc2cc(C#Cc3cccc(F)c3)ccc2S(=O)(=O)N([C@@H](C)CO)C[C@@H]1C,111*,10,·,113*,61,7,102*
CCCC(=O)N1CCC2(CC1)CN(C(=O)Nc1c(C)noc1C)[C@@H](CO)c1c2c2ccc(OC)cc2n1C,·,-1,-23,·,·,·,·
CC(C)NC(=O)Nc1ccc2c(c1)C(=O)N([C@H](C)CO)C[C@@H](C)[C@H](CN(C)Cc1ccccc1)OCCCC[C@H](C)O2,29,2,-77,·,·,·,·
COC(=O)[C@@H]1[C@@H](CO)[C@@H]2Cn3c(cccc3=O)[C@@H]2N1C(=O)C1CCCCC1,32,-1,3,·,·,·,·
C[C@H]1CN([C@@H](C)CO)C(=O)c2c(c3ccccc3n2C)-c2ccccc2CO[C@H]1CN(C)C(=O)Cc1ccccc1,30,-1,-70,·,·,·,·
C[C@H](CO)N1C[C@H](C)[C@H](CN(C)CC2CC2)Oc2cc(C#Cc3ccccn3)ccc2S1(=O)=O,21,-6,-45,·,·,·,·
COc1ccc2c3c([nH]c2c1)[C@H](CO)N(Cc1nccs1)CC31CCN(C(=O)C2CCCC2)CC1,·,-6,-25,·,·,·,·
C[C@H]1CN([C@@H](C)CO)C(=O)c2cc(C#CC3CCCC3)cnc2O[C@@H]1CN(C)S(=O)(=O)c1cccc(F)c1,120*,-2,-70,105*,48,11,83*
C[C@@H]1CN([C@H](C)CO)C(=O)c2cccc(NC(=O)C3CCOCC3)c2O[C@H]1CN(C)Cc1ccc2c(c1)OCO2,5,5,11,·,·,·,·
C[C@@H]1CN([C@@H](C)CO)S(=O)(=O)c2ccc(-c3ccncc3)cc2O[C@H]1CN(C)C(=O)c1ccc2c(c1)OCO2,106*,2,-28,99*,81,3,17
Cc1ccc(S(=O)(=O)Nc2ccc3c(c2)C(=O)N([C@@H](C)CO)C[C@H](C)[C@@H](CN(C)Cc2ccc(-c4ccccc4)cc2)O3)cc1,?,33,-3,103*,95,22,87*
C[C@H]1CN([C@@H](C)CO)C(=O)Cc2cc(NS(C)(=O)=O)ccc2O[C@@H]1CN(C)C(=O)NC1CCCCC1,19,-1,8,·,·,·,·
N#C[C@@H]1[C@H](c2ccc(-c3ccc(F)cc3)cc2)[C@H](CO)N1c1nc(-c2ccccc2)cs1,101*,-9,32,-11,31,-5,-11
CCNC(=O)C[C@@H]1CC[C@@H]2[C@@H](COc3ccc(NC(=O)c4ccc(C(F)(F)F)cc4)cc3C(=O)N2C)O1,16,4,-6,·,·,·,·
